Results filed as inconclusive are left out. Unmarked numbers belong to inactive results. The source made the active and inactive calls. The call rests on the fitted dose curve; in most records, active means well fitted inhibition curve with a large enough effect; inconclusive means small, poorly fitted or top-dose-only effect; inactive means flat fitted curve, though single readings scatter.

Experiment [1] relates to Dd2. As to the kind of experiment: qHTS profiling for inhibitors of Plasmodium falciparum proliferation (AID 504749). Further: potency means the concentration at half of the fitted maximal effect. The following applies: P. falciparum in erythrocytes, SYBR Green DNA, 72 h; series mostly up to 28.7 µM. Put shortly:
(§1)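 In a 72 h erythrocytic culture (37 C, humidified, 5% CO2) at 2.5% hematocrit and 0.3% starting parasitemia, compounds were tested; SYBR Green I in detergent lysis buffer stained parasite DNA overnight.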
(qHTS replaces the single test concentration by a dilution series.)

Experiment [2] relates to FAB9. Described as above. Particulars: P. falciparum in erythrocytes, SYBR Green DNA, 72 h; series mostly up to 28.7 µM. In short, it runs like this: as §1
Experiment [3] has as its system HB3. The experiment is described as above. Particulars: P. falciparum in erythrocytes, SYBR Green DNA, 72 h; series mostly up to 28.7 µM. In short, it runs like this: as §1
Experiment [4] has as its system JCK. The description is as above. Particulars: P. falciparum in erythrocytes, SYBR Green DNA, 72 h; series mostly up to 28.7 µM. In short, it runs like this: as §1
The test system of experiment [5] is N140. The experiment is described as above. The following applies: P. falciparum in erythrocytes, SYBR Green DNA, 72 h; series mostly up to 28.7 µM. In short, it runs like this:
as §1

In experiment [6] the test system is PC15. Described as above. Particulars: P. falciparum in erythrocytes, SYBR Green DNA, 72 h; series mostly up to 28.7 µM. Put shortly: as §1
The test system of experiment [7] is PC26. The experiment is described as above. Particulars: P. falciparum in erythrocytes, SYBR Green DNA, 72 h; series mostly up to 28.7 µM. Put shortly:
as §1

Experiment [8] deals with PC49. The description is as above. The following applies: P. falciparum in erythrocytes, SYBR Green DNA, 72 h; series mostly up to 28.7 µM. In short, it runs like this: as §1
Experiment [9] relates to SC27B. The experiment is described as above. Particulars: P. falciparum in erythrocytes, SYBR Green DNA, 72 h; series mostly up to 28.7 µM. In short, it runs like this:
as §1

Experiment [10] deals with TAB113. The experiment is described as above. The following applies: P. falciparum in erythrocytes, SYBR Green DNA, 72 h; series mostly up to 28.7 µM. Put shortly: as §1
The test system of experiment [11] is W2. Described as above. The following applies: P. falciparum in erythrocytes, SYBR Green DNA, 72 h; series mostly up to 28.7 µM. In short, it runs like this:
as §1

The subject of experiment [12] is CRL-7250. As to the kind of experiment: Cytotoxic Profiling of Annotated Libraries Using Quantitative High-Throughput Screening (AID 1296008). On max response: on the % scale 0 is the no-effect control and ±100 the full control effect. Particulars: Five cell lines viability, CellTiter-Glo ATP luminescence, 48-72 h; max response: hits give low values. Put shortly: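 Cytotoxicity was measured as CellTiter-Glo ATP luminescence, read after 10 min at room temperature. Compound treatment of the cells lasted 48 or 72 hr at 37 degrees Celsius in a qHTS format.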
On the technique in general: Cellular ATP, detected with luciferase, serves as a proxy for viable cell number.

For experiment [13], the system named is GB4. As to the kind of experiment: qHTS profiling for inhibitors of Plasmodium falciparum proliferation (AID 504749). Further: potency means the concentration at half of the fitted maximal effect. The following applies: P. falciparum in erythrocytes, SYBR Green DNA, 72 h; series mostly up to 28.7 µM. Put shortly:
as §1

Experiment [14] deals with ICS. Described as above. Particulars: P. falciparum in erythrocytes, SYBR Green DNA, 72 h; series mostly up to 28.7 µM. In short, it runs like this: as §1
For experiment [15], the system named is P93_24. The description is as above. The following applies: P. falciparum in erythrocytes, SYBR Green DNA, 72 h; series mostly up to 28.7 µM. Put shortly:
as §1

The test system of experiment [16] is P94_40. The experiment is described as above. Particulars: P. falciparum in erythrocytes, SYBR Green DNA, 72 h; series mostly up to 28.7 µM. Put shortly:
as §1

Experiment [17] relates to TAB165. The experiment is described as above. The following applies: P. falciparum in erythrocytes, SYBR Green DNA, 72 h; series mostly up to 28.7 µM. Put shortly:
as §1

Experiment [18] relates to ECU. The description is as above. The following applies: P. falciparum in erythrocytes, SYBR Green DNA, 72 h; series mostly up to 28.7 µM. Put shortly: as §1
Experiment [19] has as its system PAD. The experiment is described as above. Particulars: P. falciparum in erythrocytes, SYBR Green DNA, 72 h; series mostly up to 28.7 µM. In short, it runs like this: as §1
The test system of experiment [20] is TAB109. The experiment is described as above. The following applies: P. falciparum in erythrocytes, SYBR Green DNA, 72 h; series mostly up to 28.7 µM. Put shortly:
as §1
Further: nearly all actives have a fitted effect of over 60% in size.

Take `CN(C)C/C=C(/c1ccc(Br)cc1)c1cccnc1`: the Potency in experiment [1] is 12.6 µM (active); in [11], 8.49 µM (active). Further, the Potency result in experiment [2], in [3], in [4], in [5], in experiment [6] and in experiment [7] was “inactive” each time. Besides, the Potency result in [8], in experiment [9] and in experiment [10] was “inactive” each time. In addition, the result in experiment [12] was inactive.
Turning to `C=CCc1ccccc1OCC(O)CNC(C)C` (stereo unspecified), the Potency was 7.94 µM (active) in [1]; 7.57 µM (active) in experiment [13]; 11.2 µM (active) in experiment [14]; 11.2 µM (active) in experiment [5]; 4.47 µM (active) in experiment [15]; 12.6 µM (active) in experiment [16]. Moreover, the Potency in [17] is 10 µM (active); in experiment [11], 2.39 µM (active). The Potency result in [2] and in experiment [8] was “inactive” throughout. In [12], the max response is -1.4%.
On to `O=C(CCCN1CCC(O)(c2cccc(C(F)(F)F)c2)CC1)c1ccc(F)cc1`, for which the Potency was 5.62 µM (active) in experiment [1]; 2.24 µM (active) in experiment [18]; 6.01 µM (active) in experiment [13]; 12.6 µM (active) in experiment [3]; 5.01 µM (active) in experiment [14]; 12.6 µM (active) in [4]. For the same compound, the Potency in [5] was 7.94 µM (active); in [15], 10 µM (active); in [16], 8.91 µM (active); in experiment [19] it was 10 µM (active); in [8] it was 7.94 µM (active); in experiment [9] it was 11.2 µM (active). The Potency was 8.91 µM (active) in [20], 12.6 µM (active) in experiment [10], 7.94 µM (active) in experiment [17] and 2.69 µM (active) in experiment [11]. Also, the max response in experiment [12] was -19.1%.
Turning to `CN1CCN(C2=Nc3ccccc3Oc3ccc(Cl)cc32)CC1`, the Potency entry in experiment [1], in experiment [18], in experiment [2], in experiment [3], in experiment [4] and in experiment [5] was “inactive” each time. In addition, the Potency entry in experiment [15], in experiment [16], in [19], in [6], in experiment [8] and in experiment [9] was “inactive” throughout. Further, the Potency result in experiment [20], in [10] and in experiment [17] was “inactive” each time. For the same compound, in experiment [12], the compound was classed as inactive.
For the compound `CNCCC(Oc1ccccc1OC)c1ccccc1` (stereo unspecified), the Potency in experiment [1] is 6.31 µM (active); in experiment [8], 3.16 µM (active); in experiment [17], 11.2 µM (active); in [11] it was 4.26 µM (active). Also, the Potency entry in [2] and in experiment [3] was “inactive” throughout. In addition, the max response in experiment [12] was -0.295%.
In the case of `NC(=Nc1ccccc1)Nc1ccccc1`, the Potency result in experiment [18], in experiment [2], in experiment [3], in experiment [14], in experiment [4] and in [5] was “inactive” each time. The Potency result in experiment [15], in experiment [16], in experiment [19], in experiment [6], in experiment [8] and in experiment [9] was “inactive” throughout. Besides, the Potency result in [20], in experiment [10] and in experiment [17] was “inactive” in each case. The Potency in experiment [11] was 9.53 µM (active). In [12], the max response is -3.1%.
In the case of `CC1=C(C)C(=O)C(CCCCC#CCCCC#CCO)=C(C)C1=O`, the Potency in [18] is 2.82 µM (active); in [13], 7.57 µM (active); in [14], 2.24 µM (active); in [5], 7.94 µM (active); in experiment [15], 5.01 µM (active); in [16], 8.91 µM (active). The Potency is 4.47 µM (active) in experiment [19]; 8.91 µM (active) in experiment [6]; 7.57 µM (active) in experiment [7]; 7.08 µM (active) in [9]; 7.94 µM (active) in experiment [10]; 5.01 µM (active) in experiment [17]. Besides, the Potency in [11] is 6.01 µM (active). Besides, the Potency entry in experiment [2] and in experiment [8] was “inactive” each time. In addition, the max response in experiment [12] was -2.8%.
Regarding `CCCCCCCC/C=C\CCCCCCCC(=O)NCc1ccc(O)c(OC)c1`, the values for the Potency in experiment [1], in [9] and in experiment [17] were 14.1 µM (active), 10 µM (active) and 8.91 µM (active), respectively. In [7], the Potency entry was “inactive”. Moreover, the max response in experiment [12] is -0.832%.
For the compound `COc1ccc(CCN(C)CCCC(C#N)(c2cc(OC)c(OC)c(OC)c2)C(C)C)cc1OC` (stereo unspecified), the Potency in [1] is 5.62 µM (active); in experiment [14], 7.94 µM (active); in experiment [11] it was 2.39 µM (active). Also, the Potency entry in experiment [2], in experiment [6] and in experiment [8] was “inactive” each time. In [12], the max response is -12.1%.
As to `c1cc(CN2CCCCC2)cc(OCCCNc2nc3ccccc3s2)c1`, the Potency in [1] was 6.31 µM (active); in [16], 10 µM (active); in experiment [20], 2.24 µM (active); in experiment [17] it was 3.98 µM (active); in experiment [11] it was 4.78 µM (active). The Potency entry in [2] and in experiment [4] was “inactive” each time. Moreover, the max response in experiment [12] is -17.3%.
